Results taken from PubChem BioAssay.
Active and inactive are the calls of the source. Unless noted, no rule for the calls is given here.

How the values were obtained:
[1] = HepG2 liver cancer cell viability effects, profiling panel, resazurin fluorescence, 24 h, PK04 Diversity Set (AID 1172); details: higher = more signal
[2] = basal S. cerevisiae growth modulation, no modifier, primary screen, OD600, strain BY4716, 24 h, basal condition (AID 1173); details: OD600, 24 h, higher = more signal, called active from +8 up or from −8 down
[3] = MM1S myeloma cell viability, profiling panel, resazurin fluorescence, basal, 24 h, PK04 Diversity Set (AID 1174); details: higher = more signal, called active from +8 up or from −8 down;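 also: MM1S multiple myeloma cell line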
[4] = molecular target: Dihydroorotate dehydrogenase (quinone), mitochondrial (Plasmodium falciparum (isolate 3D7)) (UniProt Q08210); assay: PfDHODH enzyme inhibitors, primary screen, biochemical, C-terminal His tag, absorbance 600 nm (AID 1175); details: DCIP absorbance 600 nm, higher = more signal, called active from +8 up or from −8 down;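 also: recombinant parasite enzyme with a five histidine tag at its C terminus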
Dihydroorotate dehydrogenase (quinone), mitochondrial (Plasmodium falciparum (isolate 3D7)), sequence (Q08210 whole entry, looked up): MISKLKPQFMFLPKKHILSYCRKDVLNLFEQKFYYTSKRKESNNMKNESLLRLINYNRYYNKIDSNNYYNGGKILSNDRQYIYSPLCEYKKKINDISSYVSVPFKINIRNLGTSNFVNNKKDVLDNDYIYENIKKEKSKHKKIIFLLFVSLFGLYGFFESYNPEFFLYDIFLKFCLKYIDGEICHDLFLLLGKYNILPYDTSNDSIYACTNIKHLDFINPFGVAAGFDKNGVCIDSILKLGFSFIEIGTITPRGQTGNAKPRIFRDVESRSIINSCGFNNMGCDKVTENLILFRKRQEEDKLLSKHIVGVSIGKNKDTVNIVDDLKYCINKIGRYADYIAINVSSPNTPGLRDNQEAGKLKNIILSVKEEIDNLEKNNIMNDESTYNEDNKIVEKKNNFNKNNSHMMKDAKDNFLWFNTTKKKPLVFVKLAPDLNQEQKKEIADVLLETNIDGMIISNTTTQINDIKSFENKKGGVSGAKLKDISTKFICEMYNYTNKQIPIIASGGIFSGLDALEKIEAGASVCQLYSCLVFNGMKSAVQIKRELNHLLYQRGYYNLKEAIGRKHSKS

[5] = P. aeruginosa biofilm formation inhibitors, primary screen, strain PAO1, LB-PBS medium, absorbance 600 nm (AID 1176); details: P. aeruginosa PAO1 growth/biofilm, A600, 12 h; higher = more signal
[6] = S. cerevisiae RM11-1a growth modifiers, primary screen, strain RM11-1a, OD600, basal, 24 h (AID 1177); details: OD600, 24 h, higher = more signal, called active from +8 up or from −8 down;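 also: cultures grown under basal conditions with no added stressor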
[7] = E. coli acrAB mutant growth effects, primary screen, E. coli filamentation inducers, strain DRC39, OD650, 24 h (AID 1178); details: higher = more signal, called active from +8 up or from −8 down;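 also: growth measured as culture turbidity by optical density at 650 nm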
[8] = E. coli acrAB mutant growth effects, primary screen, E. coli filamentation inducers, strain DRC39, OD650, 48 h (AID 1179);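 also: screen aims at cell division blockers that make cells filament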; details: E. coli DRC39 delta-acrAB growth, higher = more signal, called active from +8 up or from −8 down
[9] = RPMI8226 myeloma cell viability, profiling panel, resazurin fluorescence, basal, 24 h, PK04 Diversity Set (AID 1180); details: higher = more signal;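 also: RPMI8826 multiple myeloma cell line at 5000 cells per well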
[10] = molecular target: E3 ubiquitin-protein ligase XIAP (Homo sapiens) (UniProt P98170); assay: XIAP binders, primary screen, biophysical, small-molecule microarray, fluorescence 635 nm (AID 1181); details: small-molecule microarray binding, higher = more signal;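 also: score merges 667 nm emission and signal to noise over triplicate slides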
E3 ubiquitin-protein ligase XIAP (Homo sapiens), sequence (P98170 whole entry, looked up): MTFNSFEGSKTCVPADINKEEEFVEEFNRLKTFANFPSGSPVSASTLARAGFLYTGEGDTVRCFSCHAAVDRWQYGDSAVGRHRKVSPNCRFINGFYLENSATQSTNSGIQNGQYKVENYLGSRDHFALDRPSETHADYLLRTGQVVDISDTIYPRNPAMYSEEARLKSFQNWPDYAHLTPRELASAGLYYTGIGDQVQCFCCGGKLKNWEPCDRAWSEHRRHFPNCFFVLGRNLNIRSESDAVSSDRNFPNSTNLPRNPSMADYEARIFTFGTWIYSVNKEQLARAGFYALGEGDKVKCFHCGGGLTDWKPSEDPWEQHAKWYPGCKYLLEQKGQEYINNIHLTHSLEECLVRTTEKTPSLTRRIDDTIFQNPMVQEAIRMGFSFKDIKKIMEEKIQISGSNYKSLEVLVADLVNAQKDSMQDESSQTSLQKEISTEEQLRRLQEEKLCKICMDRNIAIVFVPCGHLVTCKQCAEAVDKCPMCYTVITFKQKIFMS

[11] = tested on: XIP peptide (Xip251-270) binding; assay: small-molecule binders of XIP peptide, primary screen, biochemical, small-molecule microarray, fluorescence 635/667 nm, 0.1 µg/mL protein (AID 1182); details: fluorescent protein binding, 635 nm, higher = more signal, called active from +8 up or from −8 down
[12] = tested on: XIP peptide (Xip251-270); assay: small-molecule binders of XIP peptide, primary screen, biochemical, small-molecule microarray, fluorescence 635/667 nm, 0.5 µg/mL protein (AID 1183); details: small-molecule microarray binding, fluorescence 635 nm; higher = more signal
[13] = Plasmodium falciparum growth inhibition, primary screen, strain 3D7, DAPI fluorescence, 100 nL (AID 1184);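 also: parasites grown inside human red blood cells in medium with human serum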; details: P. falciparum 3D7 growth, 3 d, higher = more signal
[14] = molecular target: Homeobox protein Hox-A13 (Mus musculus) (UniProt Q62424); assay: inhibitors of HoxA13-DNA binding, primary screen, biochemical, fluorescence polarization, labeled oligonucleotide (AID 1185); details: 15 min, higher = more signal, called active from +8 up or from −8 down
Homeobox protein Hox-A13 (Mus musculus), sequence (Q62424 whole entry, looked up): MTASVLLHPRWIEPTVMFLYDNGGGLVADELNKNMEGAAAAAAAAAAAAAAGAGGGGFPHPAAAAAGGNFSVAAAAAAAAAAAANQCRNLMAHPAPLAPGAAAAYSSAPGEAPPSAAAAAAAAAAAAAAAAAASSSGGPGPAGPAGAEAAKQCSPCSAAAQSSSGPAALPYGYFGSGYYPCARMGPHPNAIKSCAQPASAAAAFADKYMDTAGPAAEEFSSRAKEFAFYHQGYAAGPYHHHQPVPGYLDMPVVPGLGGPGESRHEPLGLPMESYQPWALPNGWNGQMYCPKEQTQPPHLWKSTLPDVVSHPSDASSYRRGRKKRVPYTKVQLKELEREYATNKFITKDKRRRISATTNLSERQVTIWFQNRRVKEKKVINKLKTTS

[15] = inhibitors of hydroxyurea-induced Chk1 phosphorylation, primary screen, imaging, HeLa, phospho-Chk1 antibody, percent positive cells (AID 1186); details: hydroxyurea-induced phospho-Chk1 immunofluorescence imaging, higher = more signal
[16] = inhibitors of hydroxyurea-induced Chk1 phosphorylation, primary screen, imaging, HeLa, phospho-Chk1 nuclear intensity (AID 1187); details: hydroxyurea-induced phospho-Chk1 immunofluorescence imaging, higher = more signal

Structure (SMILES)	z-score [1]	z-score [2]	z-score [3]	composite z-score [4]	z-score [5]	z-score [6]	z-score [7]	z-score [8]	z-score [9]	composite z-score [10]	composite z-score [11]	composite z-score [12]	z-score [13]	z-score [14]	z-score [15]	z-score [16]
CC(CO)N1C(=O)[C@]2(C)C3C(=O)OCCC/C=C\[C@H]3OC23C=CCN(c2ccc(Cl)cc2)C(=O)[C@@H]13 (some centres undefined)	-0.342	0.317 (inactive)	0.28 (inactive)	-0.924 (inactive)	-0.264 (inactive)	-0.354 (inactive)	0.351 (inactive)	0.779 (inactive)	0.499	0.834	-0.356 (inactive)	0.725	0.416	-3.59 (inactive)	0.0747 (inactive)	0.651 (inactive)
O=C1C2C=CC(C(O)c3ccco3)N(Nc3ccccc3F)C2C(=O)N1c1ccccc1 (centres undefined)	0.162	-0.258 (inactive)	-0.936 (inactive)	0.334 (inactive)	1.04 (inactive)	0.101 (inactive)	-0.887 (inactive)	-0.921 (inactive)	-0.684	0.318	0.36 (inactive)	-0.139	1.09	-1.61 (inactive)	0.456 (inactive)	0.257 (inactive)
COC(=O)c1c(CC[C@@H](CO)NC(=O)N2CCC[C@H]2Cn2cc(C3(O)CCCCC3)nn2)oc(C(C)=O)c1C(=O)OC	-0.089	-0.212 (inactive)	-0.66 (inactive)	-0.0366 (inactive)	-0.546 (inactive)	-0.37 (inactive)	0.294 (inactive)	-0.0642 (inactive)	-0.302	-0.0448	0.812 (inactive)	0.499	-0.373	-4.77 (inactive)	-0.125 (inactive)	-0.0208 (inactive)
O=C(NCCN1CCOCC1)[C@@H]1c2ccccc2C(=O)N(C2Cc3ccccc3C2)[C@H]1c1ccc(CO)cc1	-0.174	-0.633 (inactive)	0.886 (inactive)	-1.79 (inactive)	0.404 (inactive)	-1.44 (inactive)	0.638 (inactive)	1.07 (inactive)	0.142	0.164	1.54 (inactive)	0.584	-0.98	-3.28 (inactive)	-0.61 (inactive)	-0.411 (inactive)
CCOC(=O)C[C@H]1[C@H](OC(=O)c2ccccc2-c2ccccc2)[C@@H](NC(=O)c2ccc3ccccc3n2)c2cc(OCCCO)ccc2N1C(=O)Cc1ccc(OC)cc1	-0.271	0.64 (inactive)	-0.343 (inactive)	0.315 (inactive)	0.413 (inactive)	-0.384 (inactive)	-0.42 (inactive)	-0.281 (inactive)	-0.0052	-0.408	-0.0195 (inactive)	-0.203	-1.64	-2.31 (inactive)	0.332 (inactive)	-0.135 (inactive)
CC[C@@H]1O[Si](C(C)C)(C(C)C)c2c1cc(-c1cc(C)c(OC)c(C)c1)nc2-c1ccc(Oc2ccccc2)cc1	1.41	-0.122 (inactive)	0.722 (inactive)	-0.148 (inactive)	-0.783 (inactive)	-0.0894 (inactive)	0.48 (inactive)	0.424 (inactive)	0.51	0.113	-0.162 (inactive)	-0.22	0.0977	-1.52 (inactive)	-0.557 (inactive)	-0.461 (inactive)
[N-]=[N+]=Nc1ccccc1C[C@@]1(C(=O)NCCN2CCOCC2)N=C(c2ccc(OCCCO)cc2)O[C@@H]1c1ccccc1N=[N+]=[N-]	-1.02	-3.4 (inactive)	-2.12 (inactive)	0.322 (inactive)	-0.124 (inactive)	0.26 (inactive)	-0.229 (inactive)	-1.02 (inactive)	-2.02	0.17	0.361 (inactive)	0.846	-2.49	-5.26 (inactive)	-0.303 (inactive)	-0.523 (inactive)
CS(=O)(=O)CCOC(=O)C1=CC(c2ccc(CO)cc2)=CC(C2CC2)N(Cc2sc3ccccc3c2Cl)C=C1C(=O)OCCS(C)(=O)=O (centres undefined)	0.315	-5.45 (inactive)	-2.63 (inactive)	-1.26 (inactive)	-0.563 (inactive)	0.272 (inactive)	-3.53 (inactive)	-2.01 (inactive)	-1.85	0.0049	0.766 (inactive)	0.492	-3.02	0.0711 (inactive)	-0.27 (inactive)	0.137 (inactive)
C=CCN1C(=O)[C@]2(CCC(=O)OC(C)(C)C)N=C(c3ccc(OCCCO)cc3)O[C@@H]2c2ccccc21	-1.11	-1.32 (inactive)	-3.44 (inactive)	-0.292 (inactive)	0.314 (inactive)	0.853 (inactive)	0.93 (inactive)	0.685 (inactive)	-6.48	-0.0387	0.0041 (inactive)	0.464	-1.34	-2.63 (inactive)	-0.646 (inactive)	-0.541 (inactive)
